49 compounds from PubChem BioAssay AID1851 (National Center for Advancing Translational Sciences (NCATS), 2009) can be followed below.

In all, about 16,000 compounds went through this assay and about 5,700 (36%) were called active. Roughly 24% stayed inconclusive and do not appear here. The list shows a part of the results. Unmarked numbers belong to inactive results. Calls follow the shape of the dose curve; as a rule, active = well fitted curve in the direction sought with a large enough effect; inconclusive = small, poorly fitted or top-dose-only effect, or effect the other way; inactive = no such curve, though single readings can be large or run the other way.
% is scaled to controls: 0 for no effect and ±100 for the full control effect.

The target of this assay is Cytochrome P450 1A2 (Homo sapiens) (UniProt P05177). Briefly: Cytochrome panel assay with activity outcomes. The settings on record: recombinant CYP, pro-luciferin dealkylation, luminescence, p450-cyp1a2; series mostly up to 57.1 µM; activity, negative = inhibition: at the top concentration.
Chain of Cytochrome P450 1A2 (Homo sapiens) (P05177 whole entry, looked up): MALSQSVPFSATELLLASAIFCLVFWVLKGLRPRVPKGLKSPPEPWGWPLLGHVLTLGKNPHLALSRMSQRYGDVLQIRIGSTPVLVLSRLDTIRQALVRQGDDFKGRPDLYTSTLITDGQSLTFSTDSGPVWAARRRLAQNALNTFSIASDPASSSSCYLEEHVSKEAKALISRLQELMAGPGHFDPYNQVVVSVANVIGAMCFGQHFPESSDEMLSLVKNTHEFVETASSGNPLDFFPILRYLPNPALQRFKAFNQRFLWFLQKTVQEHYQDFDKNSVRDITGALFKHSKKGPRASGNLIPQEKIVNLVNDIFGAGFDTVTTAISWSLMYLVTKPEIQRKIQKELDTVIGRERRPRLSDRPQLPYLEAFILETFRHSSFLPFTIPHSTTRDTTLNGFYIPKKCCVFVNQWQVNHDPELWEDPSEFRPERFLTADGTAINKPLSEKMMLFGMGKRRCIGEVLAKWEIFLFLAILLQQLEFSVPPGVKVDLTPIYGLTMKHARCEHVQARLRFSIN
Consider `CC(=O)OC[C@@H]1O[C@H](CCON=C(C)C)C=C[C@@H]1OC(C)=O`, for which the “activity, negative = inhibition” value was 4.98% [at 11.4 µM]. On the same count and under the same terms, the result for `N#Cc1ccc(CN2CCCC3(CCN(S(=O)(=O)c4ccccc4)CC3)C2)cc1` reads -13.6%. Same read-out and setting: with `C[C@@]1(C(=O)O)CCC[C@@H]1C(=O)O` the figure was -9.8% [at 2.29 µM]; with `Cc1cc(C)n(-c2cc(N3CCN(C(=O)c4ccc(C(C)(C)C)cc4)CC3)ccc2[N+](=O)[O-])n1`, -14.2%.

In the case of `CN(C)CCCN1CCC2(CCC(C(C)(C)C)CC2)CC1`, the activity, negative = inhibition was -1.31% [at 11.4 µM]. Still for that read-out and setting: with `Cc1cc(NC(=O)C2C3C(=O)N(Cc4ccc(Cl)cc4)C(C(=O)NC(C)(C)C)C34C=CC2(C)O4)no1` (centres undefined) the figure was 2.8%; with `COc1ccc(C(=O)N2CC3(CC(c4ccc(Cl)cc4)=NO3)C[C@H]2C(=O)NCC(N)=O)cc1` (some centres undefined), -12.9%.

For `O=C(Nc1nnc(SCc2c(Cl)cccc2Cl)s1)C1CCCO1` (centres undefined), the concentration at half-maximal activity (AC50) is 17.8 µM (active). On the same count and under the same terms, the result for `Cn1cccc1C(=O)C(=O)Nc1cccc(Cl)c1Cl` reads 17.8 µM (active); that for `COc1cccc(-c2nc(N(C)C)c3ccccc3n2)c1`, 0.251 µM (active); that for `CCc1c(C(=O)NCc2ccc3c(c2)OCO3)[nH]c(C)c1C(C)=O`, 3.16 µM (active).

As to `O=[N+]([O-])c1cc2c(cc1C=Nc1ccccc1)OCO2`, the concentration at half-maximal activity (AC50) is 2.82 µM (active). Take `Cc1noc(C)c1C(=O)N1CCC2(CCCN(Cc3nccs3)C2)CC1`: the “activity, negative = inhibition” value was -9.73%. Regarding `Cc1ccc2c(c1)N(CCC(=O)NCc1cccnc1)C(=O)CO2`, the AC50 is 3.16 µM (active). Same read-out and setting: the result for `CCN(Cc1ccncc1)C(=O)[C@@H](CO)c1ccccc1` reads 15.8 µM (active); that for `Cc1ccc(C(=O)Nc2cc(Cl)ccc2OC(=O)c2ccc(C)cc2)cc1`, 10 µM (active); that for `Cc1noc(C)c1-c1ccc2ncnc(NCc3cccnc3)c2c1`, 0.316 µM (active). On the same count and under the same terms, with `CCCCOC(=O)Nc1ccc(C)c(Cl)c1` the figure was 4.47 µM (active). Still for that read-out and setting: with `O=C1NCCN1Cc1ccccc1F` the figure was 3.55 µM (active). Regarding `N#Cc1c(NC(=O)C2CC(c3ccccc3Cl)=NO2)sc2c1CCC2` (centres undefined), the AC50 was 3.55 µM (active). Still for that read-out and setting: the result for `O=C(NCCN1CCCCC1)c1ccc(I)cc1` reads 25.1 µM (active); that for `CNNCc1ccc(C(=O)NC(C)C)cc1`, 1.58 µM (active). With `Cc1cc(C)c(C#N)c(Oc2ccccc2)n1`, the AC50 is 3.16 µM (active). Still for that read-out and setting: with `Brc1ccc2ncnc(Nc3cccc4ccccc34)c2c1` the figure was 1.58 µM (active). As for `O=C(Nc1cccnc1)C1COc2ccccc2O1` (centres undefined), the AC50 was 11.2 µM (active).

Turning to `Clc1ccccc1NN(Cc1ccncc1)c1ccccc1Cl`, the AC50 was 5.01 µM (active). Still for that read-out and setting: the result for `COc1cccc(Nc2ncc3nc(-c4cccs4)c(=O)n(CCC#N)c3n2)c1` reads 2.51 µM (active); that for `CC(C)OC(=O)C(C)(C)Oc1ccc(C(=O)c2ccc(Cl)cc2)cc1`, 5.01 µM (active). Regarding `Cc1sc(NC(=O)c2ccc(OCC(C)C)cc2)c(C(N)=O)c1-c1ccc(Cl)cc1Cl`, the “activity, negative = inhibition” value was 5.63%. As for `N[C@@H](C(=O)O)[C@H](CC(=O)O)c1ccc(Cl)cc1`, the “activity, negative = inhibition” value was -8.76%. With `COc1cc(COc2cc(N)c(Cl)cc2C(=O)CCC2CCN(CCNS(C)(=O)=O)CC2)cc(OC)c1`, the “activity, negative = inhibition” value is -11.5%. For `O=C(O)CCC(=O)N1CCc2cc(S(=O)(=O)N3CCCCC3)ccc21`, the “activity, negative = inhibition” value is -10.2%.

As for `CN(C)C(=O)c1ccc(-c2nccc(N(C)Cc3ccco3)n2)cc1`, the AC50 was 12.6 µM (active). Same read-out and setting: the result for `FC(F)(F)c1cnc(/C=C/Nc2ccccc2Cl)c(Cl)c1` reads 1.41 µM (active); that for `Cn1c(-c2sccc2OCc2ccccc2)n[nH]c1=S`, 0.355 µM (active); that for `Cn1cnnc1SCC(=O)n1c2ccccc2c2ccccc21`, 0.0501 µM (active). `CCOC(=O)C1=C(C)N=C2c3ccccc3C(=O)C2C1c1ccc(Cl)cc1` (centres undefined): the concentration at half-maximal activity (AC50) was 3.16 µM (active).

Take `O=S(=O)(c1ccccc1)N1CCC2(CCCN(c3cccc(-c4ccccc4)c3)C2)CC1`: the AC50 entry is “inactive”. For the compound `O=C(c1ccco1)N1CCC2(CC1)CN(C(c1ccccc1)c1ccccc1)C2`, the “activity, negative = inhibition” value was -18.6%. On the same count and under the same terms, the result for `COc1ccc(NS(=O)(=O)c2ccc(I)cc2)cc1N1CCN(C)CC1` reads 5.42%. In the case of `CC/C=C\CC[C@H](OC(=O)c1ccc(Br)cc1)C1=CCCCC1=O`, the activity, negative = inhibition is 1.86% [at 11.4 µM]. `CC(C)(C)NC(=O)CN(Cc1cccs1)C(=O)CCC(=O)Nc1nccs1`: the “activity, negative = inhibition” value is -15.8%. The same measure, in the same setting: with `CCC(=O)O[C@@]1(C(=O)SCF)[C@@H](C)C[C@H]2[C@@H]3C[C@@H](F)C4=CC(=O)C=C[C@@]4(C)[C@]3(F)[C@@H](O)C[C@]21C` the figure was -18.3% [at 25.6 µM]; with `COc1ccc(NC(=O)N2CCC3(CC2)CCN(C(=O)c2cccc(F)c2)CC3)cc1`, -14.4%.

With `Cc1ccc(-n2c(C)cc(C(=O)CSc3n[nH]c(N)n3)c2C)cc1`, the “activity, negative = inhibition” value was -12.6%. Still for that read-out and setting: the result for `CC(C)(CO)[C@H](O)C(=O)NCCCO` reads -1.12% [at 25.6 µM]. Turning to `CC(=O)N(C[C@@H](C)C(=O)O)c1c(I)cc(I)c(N)c1I`, the activity, negative = inhibition was -0.251% [at 25.6 µM]. For `O=C(c1cc(C(F)(F)F)cc(C(F)(F)F)c1)N1CCC2(CC1)CCN(c1ncccn1)CC2`, the “activity, negative = inhibition” value is -0.853%. `CCCCc1[nH]c(=O)c(C#N)c2c1CCCC2`: the AC50 was 5.01 µM (active).
